Results as given in PubChem BioAssay (NCATS).
Active and inactive are the calls of the source. Calls follow the shape of the dose curve; as a rule, active = well fitted inhibition curve with a large enough effect; inconclusive = small, poorly fitted or top-dose-only effect; inactive = flat fitted curve, though single readings scatter.

tested on: Nanoluciferase (engineered Oplophorus gracilirostris luciferase); assay: Primary Nanoluciferase (NLuc) qHTS assay for identification of artifact compounds. (AID 1845222); settings: NLuc-conditioned medium, Nano-Glo luminescence, 5 min; series mostly up to 54.1 µM; activity, negative = inhibition: at the top concentration;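 also: 0% = DMSO and -100% = no enzyme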
Outline: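 Compounds are pinned into diluted (1:55) conditioned medium of NLuc-expressing S16 cells and held 15 min at room temperature protected from light. Nano-Glo substrate follows, and luminescence is read 5 min later.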

| SMILES | activity, negative = inhibition |
| --- | --- |
| CN(C)S(=O)(=O)c1ccc(NC(=S)N2CCC(C(O)(c3ccccc3)c3ccccc3)CC2)cc1 | 0.961% (inactive) |
| C=CC(C)(C)C12CC3C(=O)N4C(CC5(C(C)(C)C=C)c6ccccc6NC45)C(=O)N3C1Nc1ccccc12 (stereo unspecified) | 0.475% [at 25.7 µM] (inactive) |
| CC(=O)Nc1nc(C)c(-c2nc(N3CCCC(O)C3)no2)s1 (stereo unspecified) | 0.0486% (inactive) |
| Cn1cc(-c2cnn3c(N)c(Br)c(C4CCCNC4)nc23)cn1 (stereo unspecified) | -0.414% (inactive) |
| O=C(Nc1ccccc1C(=O)NC1CCCCNC1=O)c1cc2ccccc2s1 (stereo unspecified) | 0% (inactive) |
| CN(C)C(=O)Nc1cccc(-c2ccc(N(C)C)cc2)c1 | 1.94% (inactive) |
| COc1cc(N(C)CCN(C)C)c(N)cc1Nc1nccc(-c2cn(C)c3ccccc23)n1 | -4.44% (inactive) |
| CCC(C(C)O)n1ncn(-c2ccc(N3CCN(c4ccc(OCC5COC(Cn6cncn6)(c6ccc(F)cc6F)C5)cc4)CC3)cc2)c1=O (stereo unspecified) | -2.19% (inactive) |
| Fc1ccc(N2CCCCC2)c(NC(=S)c2ccncc2)c1 | -8.95% (inactive) |
| COc1cc2ncc(-c3ccccc3)nc2cc1OC | -9.11% (inactive) |
| c1cc(NC2CCNCC2)nc(-c2cnc3ccccn23)c1 | 0.178% (inactive) |
| CCCCCc1ccc(/C=C/C(=O)Nc2cc(Cl)ccc2C(=O)O)cc1 | -1.03% (inactive) |
| COc1cc2nc(N3CCN(C(=O)COc4c(OC)cccc4C(C)C)CC3)nc(N)c2cc1OC | 2.47% (inactive) |
| Cc1cc2occ(CN(C)CCN(C)Cc3cn(-c4cccc(C(F)(F)F)c4)c4ccccc34)c(=O)c2cc1C | 3.11% (inactive) |
| COc1cc2c(NC3CCN(C(C)C)CC3)nc(N3CCC(F)(F)CC3)nc2cc1OCCCN1CCCC1 | 0.163% (inactive) |
| Cc1cc(N2CCOCC2)ccc1Nc1nc(NC2CCCCC2)c2[nH]cnc2n1 | 0% (inactive) |
